This is a sample that favours compounds with a hit; in the whole collection about 3% have one here.
S16 F2sN tox: cytotoxicity in S16 Pmp22-F2sN Schwann cells; Potency, µM (series often up to 57.5 µM), for inactives: at the highest dose activity change, negative = cytotoxicity, hits mostly cytotoxic; S16 Pmp22-F2sN Schwann cells viability, CellTiter-Glo, 24 h; hit rate 0.48% among 43,000; note: potency is the fitted concentration of half-maximal effect; % is set by controls: 0 for no effect and ±100 for the full control effect; nearly all actives have a fitted effect of over 65% in size
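Seed 500-1,000 S16 Pmp22-F2sN cells per well in phenol-red-free DMEM with 10% heat-inactivated FBS; pin-add 23 nL compound; incubate 24 h at 37C; add CellTiter-Glo, wait 15 min protected from light; read luminescence.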
p53null 39C kill: selectivity test: cytotoxicity in p53 null cells, nonpermissive temperature | hit rate 0.97% among 55,000 | Potency, µM (doses to about 46.1 µM), for inactives: top-dose activity, negative = cell killing, actives largely listed as cytotoxic | AID 904 | H1299 p53-null (neo) cells, 39C, ATPlite viability, 24 h;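 note: potency is the fitted concentration of half-maximal effect; 0% = DMSO only and -100% = full killing by 100 µM tamoxifen; nearly all actives have a fitted effect of over 50% in size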
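Following overnight plating at 37C (600 cells/well), H1299-neo or H1299-p53A138V cells are dosed up to 46 uM. Incubation lasts 24 hr at 39C before ATP detection.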
PMP22 txn prim: modulators of PMP22 gene transcription in S16 Schwann cells | S16 Pmp22-F2sN Schwann cells (luciferase reporters placed in the Pmp22 gene), FLuc/NLuc coincidence luminescence, 24 h | Potency, µM (titrated, usually from 57.5 µM), for inactives: at the top dose activity change, negative = inhibition, usual class: inhibitors | hit rate 2% among 43,000; active = clear falling dose curves in both reporters; inconclusive = both reporters move, but less clearly or upward; inactive = either reporter flat; the % is the NLuc reporter signal; note: potency is the fitted concentration of half-maximal effect; % is set by controls: 0 for no effect and ±100 for the full control effect
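qHTS, 1536-well. Cells seeded, compounds added by pin tool, 24 h 37C. Nano-Glo reagent 1 (lysis/FLuc), 10 min RT, read; Stop&Glo, 10 min RT, read NLuc.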
OvCa metastasis: inhibitors of ovarian cancer cell adhesion and invasion in omental model; SKOV3ip1-GFP adhesion/invasion on 3D omental model, fluorescence; Potency, µM (top dose mostly 45.8 µM), inactives show at the top dose activity change, negative = inhibition, actives largely listed as inhibitors; hit rate 0.1% among 46,000; AID 1963576;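 note: potency is the fitted concentration of half-maximal effect; plate controls were DMSO wells for no effect and tomatine positive control wells for full effect; nearly all actives have a fitted effect of over 65% in size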
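A 3D layer of primary human omental fibroblasts, mesothelial cells, fibronectin and collagen I, grown 48 hr, received SKOV3ip1-GFP cells in serum-free medium plus compounds at 0.36-46 umol/L. After 2 hr RT and 16 hr 37 C, fixed adherent GFP cells were counted; normalized to DMSO and tomatine.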
mTORC1 inh: mTORC1 pathway inhibition measured by phospho-rpS6 | Tsc2-/- p53-/- MEF, phospho-rpS6 immunofluorescence/PI, 24 h | Potency, µM (series often up to 38.3 µM), inactives show at the top dose activity change, negative = inhibition, usual class: inhibitors | AID 493208 | hit rate 0.78% among 44,000;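 note: potency is the fitted concentration of half-maximal effect; plate controls were DMSO for no effect and rapamycin for full effect; nearly all actives have a fitted effect of over 50% in size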
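Tsc2-/-, p53-/- mouse embryonic fibroblasts (empty-vector line) exposed to compound 24 hrs at 37 C, fixed, immunostained for phospho-rpS6 and counterstained with propidium iodide. Acumen laser scanning gives % positive cells from Alexa 488/PI ratio, thresholded using 7.5 nM rapamycin; PI count gives viability.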
p53null 32C kill: selectivity test: cytotoxicity in p53 null cells, permissive temperature; H1299-neo p53 null cells, ATP luminescence, 24 h, 32C; Potency, µM (doses to about 46.1 µM), without a hit: at the highest dose activity change, negative = cytotoxicity, most hits filed as cytotoxic; hit rate 0.62% among 55,000; AID 903;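 note: potency is the fitted concentration of half-maximal effect; 0% = DMSO only and -100% = full killing by 100 µM tamoxifen; nearly all actives have a fitted effect of over 55% in size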
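AC50 values derive from Hill modelling of qHTS concentration-response data (up to 46 uM) in H1299-neo cells. Cells were treated 24 h at 32C following overnight attachment at 37C; viability was read as cellular ATP.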
NLuc saturating: counter-screen for PMP22 expression modulators: NanoLuc inhibition, saturating substrate | Secreted NLuc enzyme (filtered S16 cell medium), Nano-Glo luminescence | shares compounds with PMP22 txn prim | hit rate 4% among 690 | Potency, µM (titrated, usually from 57.5 µM), for inactives: at the top dose activity change, negative = inhibition, hits mostly inhibitors; note: potency is the fitted concentration of half-maximal effect; % is set by controls: 0 for no effect and ±100 for the full control effect
NLuc Km ctr: NanoLuc inhibition at Km substrate, PMP22 artifact check; secreted NLuc enzyme, coelenterazine luminescence, Km conditions; shares compounds with PMP22 txn prim; Potency, µM (titrated, usually from 57.5 µM), inactives show top-dose activity change, negative = inhibition, usual class: inhibitors; hit rate 5% among 690; note: potency is the fitted concentration of half-maximal effect; % is set by controls: 0 for no effect and ±100 for the full control effect
FLuc ctr PMP22: counter-screen for PMP22 expression modulators: firefly luciferase inhibition; shares compounds with PMP22 txn prim; purified P. pyralis FLuc, luminescence, 10 min; Potency, µM (series often up to 57.5 µM), for the others: top-dose activity, negative = inhibition, hits mostly inhibitors; 690 tested, under 10 active; AID 1508640; note: % of control where 0% means no effect
Target sequence (P08659 whole entry, looked up): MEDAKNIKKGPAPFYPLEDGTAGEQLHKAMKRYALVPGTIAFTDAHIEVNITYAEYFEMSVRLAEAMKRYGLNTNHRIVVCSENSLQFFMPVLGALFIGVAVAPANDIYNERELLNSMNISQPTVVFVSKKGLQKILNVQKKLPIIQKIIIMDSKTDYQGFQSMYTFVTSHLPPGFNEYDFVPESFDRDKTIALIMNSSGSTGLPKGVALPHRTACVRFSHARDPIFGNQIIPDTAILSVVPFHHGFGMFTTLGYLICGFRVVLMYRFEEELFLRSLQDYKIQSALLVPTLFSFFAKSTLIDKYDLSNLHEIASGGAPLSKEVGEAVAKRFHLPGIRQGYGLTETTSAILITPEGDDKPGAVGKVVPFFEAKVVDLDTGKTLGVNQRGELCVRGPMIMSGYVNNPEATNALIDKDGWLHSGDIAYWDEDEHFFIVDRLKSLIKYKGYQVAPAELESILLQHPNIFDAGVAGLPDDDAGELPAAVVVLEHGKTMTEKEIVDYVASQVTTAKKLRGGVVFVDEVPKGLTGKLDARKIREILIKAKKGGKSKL
S16 F2sN tox cnf: S16 Schwann cell cytotoxicity, confirmatory; shares compounds with PMP22 txn prim; S16 Schwann cells viability, CellTiter-Glo ATP luminescence, 24 h; Potency, µM (titrated, usually from 57.5 µM), for the others: top-dose activity change, negative = viability loss, usual class: cytotoxic; hit rate 7% among 690; AID 1508641; note: potency is the fitted concentration of half-maximal effect; % is set by controls: 0 for no effect and ±100 for the full control effect
PMP22 txn cnf: PMP22 transcription modulation, confirmatory | shares compounds with PMP22 txn prim | AID 1508646 | hit rate 22% among 690 | S16 Schwann cells Pmp22-F2sN, dual luciferase, 24 h | Potency, µM (series often up to 57.5 µM), for the others: at the top dose activity change, negative = inhibition, actives largely listed as inhibitors; active = clear falling dose curves in both reporters; inconclusive = both reporters move, but less clearly or upward; inactive = either reporter flat; the % is the FLuc reporter signal; note: potency is the fitted concentration of half-maximal effect
PMP22 prot conf: rat PMP22 protein level modulation, confirmatory | shares compounds with PMP22 txn prim | S16 Schwann cells Pmp22-HiBiT, luminescence, 48 h | 95 tested, under 10 active | Potency, µM (titrated, usually from 27.9 µM), without a hit: top-dose activity change, negative = inhibition, actives largely listed as inhibitors
Target sequence (P25094 whole entry, looked up): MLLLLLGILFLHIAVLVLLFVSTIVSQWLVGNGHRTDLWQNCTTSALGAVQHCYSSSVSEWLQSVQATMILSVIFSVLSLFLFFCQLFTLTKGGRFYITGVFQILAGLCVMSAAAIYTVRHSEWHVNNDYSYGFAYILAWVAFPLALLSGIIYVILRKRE
The depositor's hits bear a star; i = inactive; ? = inconclusive; · = no result given. Unless noted, calls come from the whole dose curve; as a rule, active = well fitted curve in the direction sought with a large enough effect; inconclusive = small, poorly fitted or top-dose-only effect, or another doubt; inactive = no such curve, though single readings can be large; an effect the other way counts as inactive or inconclusive.

SMILES | S16 F2sN tox | p53null 39C kill | PMP22 txn prim | OvCa metastasis | mTORC1 inh | p53null 32C kill | NLuc saturating | NLuc Km ctr | FLuc ctr PMP22 | S16 F2sN tox cnf | PMP22 txn cnf | others
COc1ccc(-c2cc3nc(C)c(CCC(=O)N4CCN(c5ccccc5F)CC4)c(C)n3n2)c(OC)c1 | 18% | -2% | ? | 9% | 1% | -10% | · | · | · | · | ·
Cc1[nH]c2ccccc2c1C1(O)C(=O)N(Cc2ccccc2)c2ccc(Br)cc21 (stereo not given) | -9% | ? | 16µM* | i | ? | 18% | -16% | ? | -1% | ? | ?
CCCC(=O)N(c1ccc2oc(C)c(C(C)=O)c2c1)S(=O)(=O)c1ccc(CC)cc1 | ? | -1% | 8.4µM* | i | -13% | 39% | -17% | 5% | -8% | -25% | ?
O=C(O)c1ccc(-c2c[nH]c3ncc(-c4ccccc4)cc23)cc1C1CCCC1 | · | · | · | -10% | · | · | · | · | · | · | ·
COc1ccc(-n2c(/C=C/c3cc(OC)c(OC)cc3OC)nc3cc4ccccc4cc3c2=O)cc1Cl | 6% | 23% | 39% | -23% | ? | -6% | · | · | · | · | ·
O=C(Nc1nc2c(F)cc(F)cc2s1)c1ccc2c(c1)OCCO2 | -3% | -40% | ? | -5% | 0% | -17% | · | · | · | · | ·
CN1CCC(COc2cnc(-c3cccc(Cn4nc(-c5cccc(C#N)c5)ccc4=O)c3)nc2)CC1 | · | · | · | 6% | · | · | · | · | · | · | ·
CN1CCc2c(sc(NC(=O)CSc3ccccc3)c2-c2nc3ccccc3s2)C1 | 2% | ? | ? | -7% | ? | -16% | · | · | · | · | ·
CCN1CCOC(=O)C1CC(=O)Nc1cccc(OC)c1 (stereo not given) | ? | · | 13µM* | 3% | 21µM* | · | -6% | -1% | 6% | ? | ?
COc1ccc(NC(=O)CSc2nc3ccccc3nc2N2CCOCC2)c(OC)c1 | -3% | ? | -7% | -1% | 12% | 10% | · | · | · | · | ·
Cc1ccccc1OCC(=O)Nc1ccccc1C(=O)OCc1cc(=O)n2nc(C3CC3)sc2n1 | 5% | 6% | 2.5µM* | 0% | 4% | 4% | -8% | 4% | -1% | -3% | -20%
CCS(=O)(=O)c1nc(S(=O)(=O)c2ccc(Cl)cc2)c(NCc2ccccc2Cl)s1 | -26% | 0% | 4.8µM* | 17% | -16% | -2% | ? | ? | 8% | 4% | -21%
Cc1ccc(C)n1-c1nnc(N2CCCC(C(=O)NCc3ccccc3)C2)s1 (stereo not given) | -7% | 0% | ? | -4% | -12% | -5% | · | · | · | · | ·
COc1ccccc1NC(=O)CSc1nc2nccnc2c(=O)n1CCc1c[nH]c2ccccc12 | -16% | 0% | 13µM* | 5% | 1% | -3% | ? | ? | -15% | 7% | ?
CNC(=O)CN1CCC(Oc2cc3c(Nc4cccc(Cl)c4F)ncnc3cc2OC)CC1 | · | · | · | -21% | · | · | · | · | · | · | ·
C[C@H]1[C@H](O)O[C@@H]2O[C@@]3(C)CC[C@@H]4[C@H](C)CC[C@@H]1[C@@]24OO3 | · | · | · | -18% | · | · | · | · | · | · | ·
Cc1ccc2c(c1)C(=O)C(=O)N2Cc1ccc(OCCC(C)C)cc1 | -12% | ? | 4.6µM* | ? | -13% | 20% | -11% | 1% | -8% | -6% | 12µM*
COCc1nc2ccccc2n1Cc1cccc(C)c1 | 15% | -15% | -20% | 4% | -1% | -7% | · | · | · | · | ·
Cc1cccc(-c2nnn3c2nc(NCc2ccc4c(c2)OCO4)c2ccccc23)c1 | 0% | ? | 17µM* | 64% | -11% | -4% | -12% | -20% | -10% | -23% | 15µM*
CC(C)CC(=O)Nc1n[nH]c2c1CN(C(=O)C1CCN(C)CC1)C2(C)C | · | · | · | -1% | · | · | · | · | · | · | ·
Cc1ccc(NC(=O)Cn2c(=O)n(-c3ccc(C)cc3)c(=O)c3ccc(C(=O)NCc4ccccc4Cl)cc32)cc1 | ? | ? | 4.5µM* | i | -9% | -24% | -5% | 13% | -2% | 22µM* | 5.1µM* | PMP22 prot conf=?
O=S(=O)(NCC(c1ccco1)S(=O)(=O)c1cccs1)c1ccc(Cl)cc1 (stereo not given) | -14% | -11% | 15µM* | -26% | 18µM* | 11% | ? | ? | -6% | 8% | 7.6µM* | PMP22 prot conf=-26%
O=C(Nc1ccc(Br)c2cccnc12)c1cccc2ccccc12 | 14% | -13% | 16µM* | i | -5% | -3% | -10% | 1% | 2% | 13% | ?
CCOC(=O)N1CCN(Cc2nc3cc(NC(=O)c4ccccc4[N+](=O)[O-])ccc3n2C(C)C)CC1 | ? | -4% | 11µM* | ? | 1% | -8% | ? | -4% | -5% | 7% | -22%
